Screening results as filed in PubChem BioAssay.
In the library only some 9.6% were active in any assay of this set; here they are far more common.
INS promoter inh – TRM-6 insulin promoter activity inhibition | TRM-6 cells (human fetal islet line), insulin promoter-eGFP reporter, imaging; reporter expression induced with tamoxifen | inhibition, % at 2 µM | 0.9% of 130,000 active;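 active means inhibition above the mean plus 3 SD, with well images judged a real hit on visual review, cut at about 60% in these data, passing the limit was not always enough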
Lmaj promast – inhibitors of Leishmania major promastigote growth. inhibition, % at 10 µM. 9% of 200,000 active. AID 1063. Leishmania major promastigotes, resazurin fluorescence viability; in the data active means inhibition above about 50%;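 further: promastigotes grown with compound for 44 hours at 28 °C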
PTEN del growth – growth suppressors of cells with PTEN tumor suppressor deletion | HCT116 PTEN-null viability, CellTiter-Glo, 60 h; stronger effect = lower value | viability, % at 10 µM | 1.2% of 140,000 active | AID 827;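 active means viability at or below a set limit, 4 SD under the median of all tested compounds, cut at about 3.7% in these data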;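 further: PTEN knockout HCT116 line with beta catenin targeted HCT116 as companion control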
Ins promoter up – MIN6 insulin promoter up-regulation; MIN6 insulin promoter-GFP reporter, high-content imaging; stronger effect = higher value; z-score at 5 µM; 0.3% of 190,000 active;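 active means z-score above 3 at 5 µM with at least 500 cells counted in the well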
bCat KO growth – beta-catenin-lacking colon tumor cell growth suppression | viability, % at 10 µM | HCT116 beta-catenin knockout viability, CellTiter-Glo, 60 h; stronger effect = lower value | 1.5% of 140,000 active;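 active means viability at or under a set limit, the compound median less 4 SD, cut at about 6% in these data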;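 further: 0% = Hyamine 1622 control at 20 µM and 100% = untreated cell control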
Autophagy HCS – modulators of autophagy. calls only at 10 µM (by protocol). 0.98% of 190,000 active. AID 463193. MEF GFP-LC3 puncta imaging; test concentration mostly 10 µM;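 active means percentage of spot-positive cells more than 3 SD above its plate mean, without a fluorescence outlier flag or 80% toxicity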;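 further: spot-positive cell cutoff set from DMSO-treated cells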
Active calls of the source: *; i = inactive; u = inconclusive; x = no result shown; + = active, no number.

SMILES	INS promoter inh	Lmaj promast	PTEN del growth	Ins promoter up	bCat KO growth	Autophagy HCS
CC(C)CCn1c(Oc2ccc(Cl)cc2)nc2c1c(=O)n(C)c(=O)n2C	-35.7	10.4	79.8	x	85.0	i
O=C(c1ccc(S(=O)(=O)Cc2cc(F)ccc2F)c([N+](=O)[O-])c1)N1CCCCC1	-10.8	78.2*	51.2	0.34	60.4	i
Fc1ccc(N/N=C2/CCSc3sccc32)c(F)c1	x	x	x	0.06	x	x
C=CCNc1ncnc2c1[nH]c1ccc(C)cc12	u	82.9*	57.9	-0.51	54.1	i
O=C(CCN1CCN(c2ccccc2)CC1)N/N=C/c1ccc([N+](=O)[O-])o1	x	98.2*	x	-0.16	x	i
CCN(c1ccccc1)S(=O)(=O)c1ccc(C(=O)Oc2ccc(C(C)=O)cc2)cc1	-35.1	50.2*	104.5	1.43	100.2	i
O=C(Nc1ccc(N2CCOCC2)cc1)C1CCCCC1	-23.3	-2.4	93.4	-0.45	90.6	i
COc1cc(C(C(=O)NC2CCCCC2)N(Cc2cccs2)C(=O)Cc2c[nH]c3ccccc23)cc(OC)c1OC (stereo unspecified)	-43.5	4.1	52.5	-0.49	52.6	i
Cn1c(=O)c(Nc2ccc(Cl)cc2)c2c3c(cccc31)C(=O)c1ccccc1-2	x	3.4	x	15.1*	x	+
O=C(Nc1ccc2nn(-c3ccccc3)nc2c1)c1ccco1	-76.9	-4.5	96.7	0.02	94.2	i
COc1ccc(CCN(C(=O)C(F)(F)F)C(C(=O)NC2CCCC2)c2cccs2)cc1 (stereo unspecified)	-65.4	61.8*	54.3	x	59.9	i
Cc1nn(-c2ccccc2)c(Cl)c1C(=O)NCC(=O)O	5.0	-5.7	99.0	0.32	101.4	i
Cc1ccc(NC(=S)N2CCCC(c3nc4ccc(C)cc4[nH]3)C2)c(C)c1 (stereo unspecified)	-3.3	62.4*	81.5	0.1	83.3	i
CCOP(=O)(c1ccc(N(C)C)cc1)C(O)c1ccncc1 (stereo unspecified)	x	x	x	1.59	x	x
COc1ccc(/C=C/C(=O)c2ccc3c4c(cccc24)CC3)cc1	x	9.6	20.3	-0.56	26.9	i
CCCCCN(C(=O)NC(=O)Nc1ccc(C)cc1C)S(C)(=O)=O	x	-12.6	x	-1.2	x	i
OC(COc1c(Br)cc(Br)cc1Br)CN1CCOCC1 (stereo unspecified)	x	79.1*	84.2	-0.08	84.9	i
COc1ccc(S(=O)(=O)N2CCC(C(=O)NCc3ccccn3)CC2)cc1OC	35.7	-5.6	92.9	x	97.1	i
CCOC(=O)c1ccc(NC(=O)[C@@H](NC(N)=O)C(C)C)cc1	x	x	x	0.25	x	x
CCN1C(=O)/C(=C\N2CCCc3ccccc32)SC1=S	7.1	2.9	78.7	-0.02	81.8	i
COc1ccc2cc(CN(Cc3ccco3)C(=S)NCC3CCCO3)c(=O)[nH]c2c1 (stereo unspecified)	x	0.2	x	x	x	i
CCOC(=O)C1=NNC2(c3ccc(C)cc3)C(=O)N(c3ccc(Cl)cc3)C(=O)C12 (stereo unspecified)	-30.6	40.3	99.3	-0.21	94.9	i
O=S(=O)(NCC(c1cccnc1)N1CCN(c2ccc(F)cc2)CC1)c1ccc(F)cc1 (stereo unspecified)	x	91.2*	80.8	0.01	80.5	x
O=[N+]([O-])c1ccccc1OCCCN1CCOCC1	6.9	41.8	95.5	-0.25	96.2	i
CCC(CC)=NNc1cccc([N+](=O)[O-])c1	x	-6.0	84.8	1.38	81.4	i
O=C(NN1C(=O)c2ccccc2NC1c1ccco1)c1ccccc1 (stereo unspecified)	-42.9	-6.8	x	x	x	i
COc1cc(C(=O)NCCCNc2ccc([N+](=O)[O-])cc2)cc(OC)c1OC	-29.7	76.9*	80.7	-0.09	89.5	i
C/C(=N\NC(=O)c1cccc(S(=O)(=O)N2CCCCC2)c1)c1ccc(C)o1	26.7	82.0*	x	-0.12	x	i
Cc1ccc(C(=O)N2CCN(c3ncccn3)CC2)cc1S(=O)(=O)N1CCCCC1	40.7	59.4*	99.4	0.19	100.0	i
COc1ccc(-c2c(C#N)c(N)nc3sc(C(=O)c4ccc(C)cc4)c(N)c23)cc1	-3.5	23.5	73.5	0.19	86.4	+
